The test system of assay [1] is MILI (PIWIL2) piRISC loaded with piRNA #1 (26 nt). As to the kind of experiment: pre-steady-state target cleavage rate (min^-1); guide: piRNA #1 5'p-UGAGGUAGUAGGUUGUAUAGUAUCCA; higher = faster piRNA-guided slicing of the target. The note with it: auxiliary factor: 500 nM mouse GTSF1. The essentials: (§1)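 Cleave-'n-Seq: 1 nM active affinity-purified piRISC with one synthetic guide and 0.1 nM transcribed, DNA-blocked target RNA library were mixed, with or without 500 nM GTSF1 partner protein, in HEPES–potassium acetate buffer at 33 °C for 0–8 or 0–960 min. Uncleaved targets were sequenced and normalised to depth and to weakly complementary targets, three trials were pooled, and k3 was capped at 0.0001 min^-1. The pre-steady-state cleavage rate was fitted […].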

The subject of assay [2] is EfPiwi piRISC loaded with piRNA #1 (26 nt). As to the kind of experiment: pre-steady-state target cleavage rate (min^-1); auxiliary factor: 500 nM Ephydatia muelleri Gtsf1; guide: piRNA #1 5'p-UGAGGUAGUAGGUUGUAUAGUAUCCA; MIWI and MILI are mouse PIWI proteins and EfPiwi is from a freshwater sponge; tags in brackets are library labels; higher = faster piRNA-guided slicing of the target. A digest of the protocol: as §1

± gives the standard deviation.

With GGAGACCUAUCUAUACAACCUACUACCUCCA, the “pre-steady-state target cleavage rate” value in assay [1] amounted to 0.0927 ± 0.0097; in assay [2], 0.0208 ± 0.0083.

For “GGAGACCUAACUAUACAACCUACUACCUCA [g2:g21:cont:t1A]”, the “pre-steady-state target cleavage rate” value in assay [1] came to 0.148 ± 0.032; in assay [2], 0.013 ± 0.0043.

With GGAGUAGAUACUAUACAACCUACUACCUCA, the “pre-steady-state target cleavage rate” value in assay [1] came to 0.186 ± 0.0093; in assay [2] it was 0.158 ± 0.057.

As to GGAGACCAUACUAUACAUCCUACAACCUCA, the “pre-steady-state target cleavage rate” value in assay [1] stood at 0.208 ± 0.019; in assay [2] it was 0.00248 ± 0.0024.

Regarding GGAGUGGAUACAAUACAACGUACUACCUCA, the “pre-steady-state target cleavage rate” value in assay [1] came out at 0.0223 ± 0.0023; in assay [2], 0.00385 ± 0.0018.

Regarding GGAGUGGCAUACUAUACAACCUACUACCUCA, the figures for the “pre-steady-state target cleavage rate” value in assay [1] and in assay [2] were 0.204 ± 0.015 and 0.101 ± 0.029, respectively.

For GGAGUGGAUACUAUAGCAACCUACUACCUCA, the “pre-steady-state target cleavage rate” value came to 0.188 ± 0.009 in assay [1] and 0.0919 ± 0.034 in assay [2].

On to GGAGACCUUACUAUACAACCUACUAGCCUCA, for which the entries for the “pre-steady-state target cleavage rate” value in assay [1] and in assay [2] were 0.181 ± 0.018 and 0.00471 ± 0.0044, respectively.

GGAGACCUAUCUAUACAACAUACUACCUCA: the “pre-steady-state target cleavage rate” value in assay [1] was found to be 0.0382 ± 0.0074; in assay [2] it was 0.00529 ± 0.0038.

Regarding GGAGAGGUUACUAUACAACCAACUACCUCA, the “pre-steady-state target cleavage rate” value in assay [1] is 0.00725 ± 0.0016; in assay [2], 0.00401 ± 0.002.

On to GGAGACGAUACUAUACUACCUAGUACCUCA, for which the results for the “pre-steady-state target cleavage rate” value in assay [1] and in assay [2] were 0.0742 ± 0.015 and 0.00268 ± 0.0016, respectively.

Regarding GGAGACGAUACUAUACAACCAACUUCCUCA, the “pre-steady-state target cleavage rate” value in assay [1] amounted to 0.00374 ± 0.0027; in assay [2] it was 0.00381 ± 0.0022.

As for GGAGACCAUACAAUACAACCUACUACCUCA, the “pre-steady-state target cleavage rate” value in assay [1] amounted to 0.189 ± 0.023; in assay [2], 0.0108 ± 0.0032.

GGAGUGGAUACUAAACAACCUACUACGUCA: the “pre-steady-state target cleavage rate” value stood at 0.0421 ± 0.0062 in assay [1] and 0.00252 ± 0.0015 in assay [2].

GGAGAGGAAACUUUACAACCUACUACCUCA: the “pre-steady-state target cleavage rate” value came to 0.224 ± 0.031 in assay [1] and 0.0107 ± 0.0049 in assay [2].

On to GGAGACCAUACCUAUACAACCUACUACCUCA, for which the “pre-steady-state target cleavage rate” value in assay [1] was 0.152 ± 0.034; in assay [2] it was 0.0273 ± 0.011.

For GGAGUCGAUACUAUACAACCUACUAGCUCA, the “pre-steady-state target cleavage rate” value in assay [1] is 0.0244 ± 0.0057; in assay [2], 0.00304 ± 0.0019.

Turning to GGAGUGCAUACUAUACAACCUACUACCUCA, the “pre-steady-state target cleavage rate” value in assay [1] amounted to 0.18 ± 0.0089; in assay [2], 0.0787 ± 0.029.

GGAGUGGAUACUAUACAUGGUACUACCUCA: the entries for the “pre-steady-state target cleavage rate” value in assay [1] and in assay [2] were 0.00713 ± 0.0016 and 0.00303 ± 0.0028, respectively.

In the case of GGAGACGAUACUAUACAACCUACUUCCUGA, the “pre-steady-state target cleavage rate” value in assay [1] worked out at 0.00812 ± 0.005; in assay [2], 0.00342 ± 0.002.

Turning to GGAGACGAUACUAUACAAGCUAGUACCUCA, the “pre-steady-state target cleavage rate” value was found to be 0.105 ± 0.028 in assay [1] and 0.00387 ± 0.002 in assay [2].

For GGAGUGGAAUACUAUACAACCUACUACCUCA, the “pre-steady-state target cleavage rate” value in assay [1] is 0.165 ± 0.0081; in assay [2], 0.122 ± 0.045.

With GGAGAGCAUACUAUACAACCUACUACCUGA, the “pre-steady-state target cleavage rate” value in assay [1] is 0.112 ± 0.017; in assay [2], 0.00603 ± 0.0027.

For the sequence “GGAGACCAUACUAUACAACCUACUUGGAGA [g7:g23:cont:t1A]”, the “pre-steady-state target cleavage rate” value was found to be 0.00469 ± 0.0036 in assay [1] and 0.00547 ± 0.0034 in assay [2].

As for GGAGUGGUAUCUAUACAACCUACUACCUCA, the “pre-steady-state target cleavage rate” value in assay [1] turned out to be 0.136 ± 0.0091; in assay [2], 0.0613 ± 0.023.

Take GGAGACCUAUGAACACAACCUACUACCUCA: the figures for the “pre-steady-state target cleavage rate” value in assay [1] and in assay [2] were 0.0162 ± 0.0041 and 0.00896 ± 0.0044, respectively.

GGAGAGGAUACUAUUCAACGUACUACCUCA: the “pre-steady-state target cleavage rate” value in assay [1] was 0.0162 ± 0.0029; in assay [2], 0.00415 ± 0.0012.

In the case of GGAGACCAUACGUAUACAACCUACUACCUCA, the “pre-steady-state target cleavage rate” value in assay [1] came out at 0.212 ± 0.035; in assay [2] it was 0.159 ± 0.064.

Regarding GGAGAGGAUCACUAUACAACCUACUACCUCA, the entries for the “pre-steady-state target cleavage rate” value in assay [1] and in assay [2] were 0.086 ± 0.019 and 0.00867 ± 0.0051, respectively.

As for GGAGAGGAUACUAUACAAGCUACUACGUCA, the entries for the “pre-steady-state target cleavage rate” value in assay [1] and in assay [2] were 0.19 ± 0.02 and 0.00403 ± 0.0018, respectively.

As for GGAGACCUAUGUAGUACAACCUACUACCUCA, the “pre-steady-state target cleavage rate” value in assay [1] was 0.00758 ± 0.0032; in assay [2], 0.00368 ± 0.0031.

As to GGAGACCUUACUAUACAACGUACUACCUCA, the “pre-steady-state target cleavage rate” value in assay [1] came to 0.0177 ± 0.0026; in assay [2], 0.00318 ± 0.0019.

For the sequence GGAGUGGAUACAAUACAACCUACUAGCUCA, the “pre-steady-state target cleavage rate” value came to 0.0614 ± 0.0087 in assay [1] and 0.00216 ± 0.0014 in assay [2].

For GGAGACGAUUCUAUACAACCUACUUCCUCA, the “pre-steady-state target cleavage rate” value in assay [1] turned out to be 0.0941 ± 0.016; in assay [2], 0.00271 ± 0.0022.

On to GGAGACGAUACUAUACAACCUACCUACCUCA, for which the “pre-steady-state target cleavage rate” value in assay [1] was 0.131 ± 0.011; in assay [2] it was 0.00485 ± 0.002.

Take GGAGACCUUACUAUACAACCUACUACCACA: the “pre-steady-state target cleavage rate” value in assay [1] was 0.18 ± 0.018; in assay [2] it was 0.00339 ± 0.0016.

As for GGAGACCUUACUAUACAACCUACUACUUCA, the entries for the “pre-steady-state target cleavage rate” value in assay [1] and in assay [2] were 0.116 ± 0.016 and 0.0046 ± 0.003, respectively.

On to GGAGACCUAUCUGAUACAACCUACUACCUCA, for which the entries for the “pre-steady-state target cleavage rate” value in assay [1] and in assay [2] were 0.0421 ± 0.0081 and 0.00758 ± 0.0035, respectively.

For GGAGUGGAUACUAUACAACCUACUACCCUCA, the “pre-steady-state target cleavage rate” value was 0.104 ± 0.013 in assay [1] and 0.00587 ± 0.002 in assay [2].

In the case of GGAGACGAUACUAUACAACCUACUACCUACA, the “pre-steady-state target cleavage rate” value in assay [1] turned out to be 0.178 ± 0.013; in assay [2] it was 0.00797 ± 0.0032.

Regarding GGAGACGAAACUAUACAUCCUACUACCUCA, the “pre-steady-state target cleavage rate” value in assay [1] is 0.255 ± 0.026; in assay [2], 0.00655 ± 0.0027.

Consider GGAGACGCAUACUAUACAACCUACUACCUCA, for which the “pre-steady-state target cleavage rate” value in assay [1] was 0.268 ± 0.024; in assay [2], 0.0478 ± 0.018.

In the case of GGAGACGAUAUUAUACAACCUACUACCUCA, the “pre-steady-state target cleavage rate” value worked out at 0.214 ± 0.013 in assay [1] and 0.00616 ± 0.0034 in assay [2].

Turning to GGAGUGCAUACUAUACAACCAACUACCUCA, the “pre-steady-state target cleavage rate” value in assay [1] is 0.00672 ± 0.0023; in assay [2], 0.00484 ± 0.0026.

On to GGAGACGAUACUAUACAACCUACUACCUGA, for which the “pre-steady-state target cleavage rate” value in assay [1] is 0.132 ± 0.02; in assay [2], 0.0064 ± 0.002.

Consider GGAGAGGAUACUAUACAACCUACUACCUUCA, for which the “pre-steady-state target cleavage rate” value in assay [1] was determined as 0.178 ± 0.016; in assay [2], 0.104 ± 0.039.

In the case of GGAGACCUAACUAUACAAACUACUACCUCA, the “pre-steady-state target cleavage rate” value is 0.248 ± 0.025 in assay [1] and 0.0044 ± 0.0038 in assay [2].

Take GGAGACGAUACUAUAGAUCCUACUACCUCA: the “pre-steady-state target cleavage rate” value came out at 0.224 ± 0.013 in assay [1] and 0.00498 ± 0.0016 in assay [2].

GGAGAGGUUACUAUACAACGUACUACCUCA: the entries for the “pre-steady-state target cleavage rate” value in assay [1] and in assay [2] were 0.00751 ± 0.0028 and 0.00457 ± 0.0015, respectively.

In the case of GGAGAGGAUACUAUACAUCCUACUACCUGA, the figures for the “pre-steady-state target cleavage rate” value in assay [1] and in assay [2] were 0.00529 ± 0.0032 and 0.00462 ± 0.002, respectively.

Turning to GGAGACGAUACUAUUCAACCUACUAGCUCA, the results for the “pre-steady-state target cleavage rate” value in assay [1] and in assay [2] were 0.0651 ± 0.01 and 0.0042 ± 0.002, respectively.

GGAGUGGAUACUAUACAACCUACUACUUCA: the “pre-steady-state target cleavage rate” value worked out at 0.103 ± 0.0082 in assay [1] and 0.104 ± 0.042 in assay [2].

GGAGACGAUACUAUACAUCCUACUACGUCA: the “pre-steady-state target cleavage rate” value in assay [1] was 0.213 ± 0.033; in assay [2], 0.00318 ± 0.0012.

With GGAGACCUUACAAUACAACGUACUACCUCA, the results for the “pre-steady-state target cleavage rate” value in assay [1] and in assay [2] were 0.0135 ± 0.0052 and 0.00409 ± 0.004, respectively.

For the sequence GGAGACGAAACUAUACAACCUACUACCACA, the “pre-steady-state target cleavage rate” value turned out to be 0.219 ± 0.031 in assay [1] and 0.00352 ± 0.0032 in assay [2].

Consider GGAGACCAUACUAUACAACCUACACCUCA, for which the entries for the “pre-steady-state target cleavage rate” value in assay [1] and in assay [2] were 0.00885 ± 0.0037 and 0.00776 ± 0.0044, respectively.

In the case of GGAGUGGAUACUAUACAACCUACUACCACA, the “pre-steady-state target cleavage rate” value in assay [1] turned out to be 0.113 ± 0.0097; in assay [2] it was 0.00561 ± 0.0019.

As to GGAGUGGUACUAUACAACCUACUACCUCA, the results for the “pre-steady-state target cleavage rate” value in assay [1] and in assay [2] were 0.148 ± 0.0098 and 0.00812 ± 0.0044, respectively.

In the case of GGAGACCUUAACUAUACAACCUACUACCUCA, the figures for the “pre-steady-state target cleavage rate” value in assay [1] and in assay [2] were 0.138 ± 0.01 and 0.113 ± 0.039, respectively.

As for “GGAGACCUAUGAAUACAACCUACUACCUCU [g2:g18:cont:t1U]”, the “pre-steady-state target cleavage rate” value is 0.0139 ± 0.0044 in assay [1] and 0.688 ± 0.25 in assay [2].
